Measured values: paper PMC5540273 (PLoS ONE, 2017)

Columns and labels:
Conditions in all cases: concentration: 1 μM, replicates: in singlicate; n = 1
[1] = system: CAMK1
[2] = system: CAMK2A
[3] = system: CAMK2B
[4] = system: CAMK2D
[5] = system: CAMK2G
[6] = system: CAMK4
[7] = system: CAMKK1
[8] = system: CAMKK2
[9] = system: CASK
[10] = system: T1, CDC2L1
T1 construct: gene CDK11B
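Note: KINOMEscan kinase panel screen.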

Structure (SMILES)	%Inh [1]	%Inh [2]	%Inh [3]	%Inh [4]	%Inh [5]	%Inh [6]	%Inh [7]	%Inh [8]	%Inh [9]	%Inh [10]
CN(c1ccc2c(c1)nc(NCc1ccccc1)n2C)c1ccnc(Nc2ccc(CS(C)(=O)=O)cc2)n1.Cl [GW811603]	0%	0%	0%	0%	0%	0%	14%	0%	0%	94.2%
COc1ccc(C2=C(Nc3cccc(O)c3)C(=O)NC2=O)cc1 [SB-390766]	23%	0%	0%	11%	0%	0%	0%	0%	39%	0%
CS(=O)(=O)c1cccc(CNc2nc(Nc3ccc4c(c3)CCC(=O)N4)ncc2C(F)(F)F)c1	0%	0%	0%	0%	0%	0%	20%	9%	0%	0%
Cc1nn2c(=O)cc(N3CCO[C@H](C)C3)nc2n1Cc1cccc(Cl)c1Cl [GSK2373693]	0%	0%	0%	10%	5%	5%	20%	2%	75%	0%
CC(=O)Nc1cn2nc(Oc3cccc(NC(=O)c4cccc(C(F)(F)F)c4)c3)ccc2n1	19%	0%	15%	1%	0%	0%	0%	0%	17%	7%
Cn1cc(-c2ccc3c(c2)CCN3C(=O)Cc2cc(F)cc(F)c2F)c2c(N)ncnc21 [GSK2634140]	15%	0%	0%	0%	11%	0%	27%	1%	3%	0%
Nc1cccc(-c2ccc3c(N)n[nH]c3c2)c1 [GSK2193613]	29%	0%	0%	11%	26%	0%	2%	13%	13%	7%
Nc1ncnc2scc(-c3ccc(NC(=O)Cc4cc(F)ccc4F)cc3)c12.O=C(O)C(F)(F)F [SB-731254-M]	16%	0%	0%	10%	5%	0%	17%	12%	21%	11%
CC(C)NCC(Cc1ccccc1)NC(=O)c1cc(Br)c(-c2ccnc3[nH]ccc23)s1.Cl.Cl (centres unmarked) [GSK1383281]	34%	0%	0%	15%	15%	29%	33%	19%	0%	0%
O=C(Nc1n[nH]c2nc(-c3ccccc3)ccc12)C1CC1 [SB-708999]	3%	0%	0%	100%	17%	0%	6%	13%	14%	0%
CCn1c(-c2nonc2N)nc2c(-c3ccccc3)ncc(OCCCN)c21.O=C(O)C(F)(F)F.O=C(O)C(F)(F)F [GSK260205]	7%	0%	0%	14%	14%	8%	0%	0%	1%	0%
Cl.O=C(Nc1ccc(Oc2ccc3[nH]c(NC(=O)c4ccco4)nc3c2)cc1)Nc1cc(C(F)(F)F)ccc1F [GW683134]	0%	0%	0%	0%	0%	0%	0%	0%	50%	0%
COC(=O)Nc1nc2ccc(Oc3ccc(CC(=O)Nc4cc(C(F)(F)F)ccc4F)cc3)cc2[nH]1 [GW680903]	2%	0%	0%	1%	12%	0%	0%	9%	0%	0%
COc1ccc(C)c(Nc2ccnc(Nc3ccc(-c4cnc[nH]4)cc3)n2)c1.Cl [GW784041]	17%	0%	1%	22%	0%	30%	19%	0%	0%	8%
CCNC(=O)/C=C/c1n[nH]c2cc(Sc3ccccc3C(=O)NC)ccc12	7%	0%	0%	17%	27%	0%	10%	33%	40%	10%
Cn1cc(-c2ccc3c(c2)CCN3C(=O)Cc2cc(F)cc(C(F)(F)F)c2)c2c(N)ncnc21 [GSK2635225]	5%	0%	0%	0%	12%	0%	0%	8%	2%	5%
CSc1ccc(NC2=C(c3ccc(Cl)cc3)C(=O)NC2=O)cc1 [SB-317658]	19%	4%	0%	18%	1%	12%	0%	0%	0%	0%
O=C(O)C(F)(F)F.O=c1[nH]ccc2nc(N[C@@H]3CCNC3)nc(Nc3cc(Cl)cc(Cl)c3)c12 [GSK2188764]	84%	71%	37%	60%	57%	95.9%	75%	46%	19%	1%
CC(C)(C)c1ccc(C(=O)Nc2cn3cc(-n4ccnc4)ccc3n2)cc1	32%	18%	0%	0%	12%	0%	6%	7%	8%	3%
COc1cccc(C2=C(Nc3cccc(O)c3)C(=O)NC2=O)c1 [SB-390771]	4%	17%	0%	25%	34%	0%	15%	28%	28%	0%
Cc1ccc(-c2ccc3occ(-c4ccc(S(C)=O)cc4)c3c2)nn1 (centres unmarked)	0%	0%	0%	7%	0%	18%	11%	20%	0%	0%
CCNc1nccc(-c2c(-c3ccc(F)cc3)ncn2C2CCN(C)CC2)n1	0%	18%	0%	16%	8%	0%	12%	9%	0%	7%

Structure (SMILES)	%Inh [1]	%Inh [2]	%Inh [3]	%Inh [4]	%Inh [5]	%Inh [6]	%Inh [7]	%Inh [8]	%Inh [9]	%Inh [10]
COc1ccc(NC(=O)c2ccoc2)cc1-c1ccc(C(=O)NCC2CC2)cc1 [GW810437]	0%	0%	0%	0%	0%	19%	15%	30%	13%	14%
N#Cc1cnc2cc(-c3cnc(CNCCN4CCOCC4)s3)ccc2c1Nc1ccc(Oc2ccccc2)cc1 [GW664114]	22%	0%	0%	21%	0%	0%	48%	3%	15%	0%
COC(=O)Nc1nc2ccc(Oc3ccc(NC(=O)Nc4cc(C(F)(F)F)ccc4F)cc3)cc2[nH]1.Cl [GW654607]	2%	0%	0%	0%	15%	0%	6%	6%	12%	0%
NCCC(NC(=O)c1cc(Br)c(-c2ccnc3[nH]ccc23)s1)c1ccccc1.O=C(O)C(F)(F)F.O=C(O)C(F)(F)F (centres unmarked) [GSK1307810]	43%	34%	0%	29%	26%	0%	5%	9%	27%	0%
Cc1ccc(C)c(NC(=O)Nc2ccc(C)c(-c3ccc(C(=O)Nc4ccncc4)cc3)c2)c1 [GSK1398473]	8%	0%	0%	0%	25%	0%	12%	27%	0%	0%
Fc1cc(Cl)ccc1Nc1ccnc2cc(-c3ccc(CN4CCSCC4)o3)ccc12 [GW560106]	21%	0%	0%	5%	17%	0%	25%	21%	0%	0%
CC(C)c1nc(-c2ccc(F)c(NS(=O)(=O)c3c(F)cccc3F)c2)c(-c2ccnc(Nc3ccc(N4CCOCC4)nc3)n2)s1 [GSK1804250]	54%	0%	0%	7%	27%	0%	17%	21%	0%	0%
Cl.Cl.NC(CNC(=O)c1cc(Br)c(-c2ccnc3[nH]ccc23)s1)c1ccccc1 (centres unmarked) [GSK1322949]	42%	45%	39%	38%	48%	0%	8%	29%	38%	0%
COc1cccc(-c2nc(-c3ccccc3)[nH]c2-c2ccncc2)c1 [SB-610250]	1%	0%	0%	0%	2%	0%	0%	0%	15%	0%
CCn1cnc2c(NCc3ccccc3)ncnc21 [SKF-96418]	0%	0%	0%	0%	0%	7%	0%	1%	25%	0%
CN(c1ccc(NC(=O)Nc2cccc(Cl)c2)cc1)c1ccnc(N)n1.Cl [GW830707]	2%	0%	0%	10%	8%	14%	0%	14%	7%	0%
COc1cc(Nc2nccc(N3CCC(NS(=O)(=O)c4ccc(NC(C)=O)cc4)CC3)n2)cc(OC)c1OC [GSK1379825]	37%	0%	0%	7%	12%	0%	23%	8%	19%	0%
Cc1ccc(Nc2ccnc(Nc3ccc(C)c(F)c3)n2)cc1O.Cl [GW582868]	1%	96.6%	95.3%	0%	0%	0%	0%	0%	13%	0%
Cc1ccc(NC(=O)c2ccnc(N3CCCCC3)c2)cc1-c1ccc(C(=O)NCC2CC2)cc1 [GW775610]	0%	0%	0%	0%	0%	10%	0%	0%	0%	6%
Cc1ccc(NC(=O)c2ccc(Cl)c(Cl)c2)cc1-c1ccc(C(=O)Nc2ccncc2)cc1 [GSK1398460]	27%	0%	0%	7%	0%	9%	0%	4%	0%	2%
Fc1cc(Cl)ccc1Nc1ccnc2cc(-c3ccc(CN4CCOCC4)o3)ccc12 [GW560109]	0%	0%	0%	0%	0%	13%	0%	0%	16%	0%
O=C(Nc1n[nH]c2nc(-c3ccccc3O)ccc12)C1CC1 [SB-711880]	0%	0%	0%	0%	0%	0%	3%	0%	13%	0%
Cc1ccc(NC(=O)c2cccc(N3CCCCC3)c2)cc1-c1ccc(C(=O)NCC2CC2)cc1 [GSK1917008]	9%	0%	0%	0%	21%	1%	26%	11%	18%	22%
COc1cc(Nc2ccnc3cc(-c4ccncc4)ccc23)cc(OC)c1OC.Cl [GW494610]	20%	0%	0%	0%	7%	0%	7%	0%	15%	0%
Cc1ccc(O)cc1Nc1ccnc2ccc(C(C)(C)C)cc12 [GW856805]	45%	7%	10%	18%	22%	0%	3%	26%	25%	12%
Cl.N#CCc1ccc(Nc2nccc(Nc3ccc(Oc4ccccc4)cc3)n2)cc1 [GW639905]	10%	0%	0%	0%	0%	0%	0%	0%	8%	0%
Cc1cc(-c2ccnc(Nc3cccc(C#N)c3)n2)cc(C)c1O [GSK1440913]	24%	13%	11%	31%	39%	0%	24%	30%	0%	41%
